According to PubChem BioAssay (EPA / NIEHS):
The source made the active and inactive calls. The calls were made as follows: active = hit-call score of the fitted dose curve at least 0.9, where 1 is the maximum; inactive = score below 0.9.

Target: Aryl hydrocarbon receptor (Homo sapiens) (UniProt P35869)
Sequence (P35869 whole entry, looked up): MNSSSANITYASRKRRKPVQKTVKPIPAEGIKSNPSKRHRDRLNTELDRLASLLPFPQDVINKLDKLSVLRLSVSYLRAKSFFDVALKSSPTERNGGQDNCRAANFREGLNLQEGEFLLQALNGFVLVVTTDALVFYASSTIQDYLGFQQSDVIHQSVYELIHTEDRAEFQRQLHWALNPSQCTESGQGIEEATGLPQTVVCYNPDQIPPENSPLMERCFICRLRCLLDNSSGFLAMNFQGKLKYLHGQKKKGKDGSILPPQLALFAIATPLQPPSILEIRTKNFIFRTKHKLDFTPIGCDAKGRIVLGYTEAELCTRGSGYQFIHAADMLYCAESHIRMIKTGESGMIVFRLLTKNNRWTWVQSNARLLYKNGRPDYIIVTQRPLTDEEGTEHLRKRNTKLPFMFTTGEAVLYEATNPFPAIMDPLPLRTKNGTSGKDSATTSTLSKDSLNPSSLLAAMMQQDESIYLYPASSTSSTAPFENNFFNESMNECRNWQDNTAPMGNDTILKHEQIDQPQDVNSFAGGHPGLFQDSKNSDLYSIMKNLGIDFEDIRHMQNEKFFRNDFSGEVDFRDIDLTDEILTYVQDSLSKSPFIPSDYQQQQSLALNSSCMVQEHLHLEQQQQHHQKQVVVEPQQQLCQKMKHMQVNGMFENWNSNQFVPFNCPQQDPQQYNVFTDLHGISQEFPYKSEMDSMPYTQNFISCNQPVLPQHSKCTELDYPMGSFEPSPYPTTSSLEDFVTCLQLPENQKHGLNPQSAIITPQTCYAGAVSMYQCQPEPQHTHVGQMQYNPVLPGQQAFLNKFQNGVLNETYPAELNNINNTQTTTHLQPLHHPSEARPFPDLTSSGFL
Experiment: ATG_Ahr_CIS: Attagene CIS-FACTORIAL HepG2 Assay for human Aryl Hydrocarbon Receptor (Ahr) (AID 2282930)
Conditions: HepG2 AhR cis-factorial reporter transcription; actives raise or lower the signal
Procedure, shortened: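 Read-out: reporter mRNA quantified by RT-PCR with fluorescent primer extension and capillary electrophoresis. Human HepG2 liver cells carried transfected cis-promoter reporter units and were exposed to chemical for 24 h; gain or loss fitted relative to DMSO.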
For `CC1(C)S[C@@H]2[C@H](NC(=O)[C@H](N)c3ccccc3)C(=O)N2[C@H]1C(=O)O`, the outcome was “inactive”.
In the case of `Cc1cc(C)c(S(=O)(=O)O)cc1N=Nc1cc(S(=O)(=O)O)c2ccccc2c1O`, the AC50 is reported as 42.4 µM (active).
With `CC1=NN(c2cc(Cl)c(S(=O)(=O)O)cc2Cl)C(=O)C1N=Nc1ccc(S(=O)(=O)O)cc1` (stereo not drawn) the outcome was “inactive”.
For `CCCCCCCCCCC1CO1` (stereo not drawn), the outcome was “inactive”.
In the case of `CCCCn1cc[n+](C)c1`, the outcome is reported as “inactive”.
For `C[Si](C)(C)O[Si](C)(C)O[Si](C)(C)C`, the outcome was “inactive”.
For `CC(C)n1c(/C=C/[C@@H](O)C[C@@H](O)CC(=O)O)c(-c2ccc(F)cc2)c2ccccc21`, the AC50 was 51.7 µM (active).
With `CC1=C(CC=O)C(C)(C)CCC1` the outcome was “inactive”.
In the case of `CC(O)(P(=O)(O)O)P(=O)(O)O`, the outcome is reported as “inactive”.
With `Cc1cccnc1` the outcome was “inactive”.
For `C1=CCC=C1`, the outcome was “inactive”.
For `CN(C)CCC(c1ccc(Cl)cc1)c1ccccn1` (stereo not drawn), the outcome was “inactive”.
For `CN(C)CCCN1c2ccccc2CCc2ccc(Cl)cc21`, the outcome was “inactive”.
With `CC/C=C\CC1=C(C)CCC1=O` the outcome was “inactive”.
For `C[C@H]1C[C@H]2[C@@H]3CCC4=CC(=O)C=C[C@]4(C)[C@@]3(F)[C@@H](O)C[C@]2(C)[C@@]1(O)C(=O)CO`, the AC50 was 44.6 µM (active).
With `F[B-](F)(F)F` the outcome was “inactive”.
With `COc1ccccc1OCC(O)CO` (stereo not drawn) the outcome was “inactive”.
For `OCCN(CCO)c1cccc(Cl)c1`, the outcome was “inactive”.

System: not listed separately
Experiment: ATG_AP_1_CIS: Attagene CIS-FACTORIAL HepG2 Assay for human Activator Protein 1 (AP-1) (AID 2282931)
Conditions: HepG2 Attagene cis-factorial AP-1 reporter mRNA; actives raise or lower the signal
Procedure, shortened: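 HepG2 cells transiently transfected with cis-element-driven multiplex reporter units; 24 h compound exposure. Reporter mRNA quantified by RT-PCR, FAM-labelled fragments resolved by capillary electrophoresis; bidirectional fit versus DMSO baseline.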
With `CC1(C)S[C@@H]2[C@H](NC(=O)[C@H](N)c3ccccc3)C(=O)N2[C@H]1C(=O)O` the outcome was “inactive”.
With `CCC(C)(CCC(C)C)C(=O)O` (stereo not drawn) the outcome was “inactive”.
For `Cc1cc(C)c(S(=O)(=O)O)cc1N=Nc1cc(S(=O)(=O)O)c2ccccc2c1O`, the outcome was “inactive”.
In the case of `CCCc1c(OCCCCc2nn[nH]n2)ccc(C(C)=O)c1O`, the outcome is reported as “inactive”.
For `Clc1ccccn1`, the outcome was “inactive”.
With `c1cc(N(CC2CO2)CC2CO2)ccc1Cc1ccc(N(CC2CO2)CC2CO2)cc1` (stereo not drawn) the AC50 was 54.4 µM (active).
In the case of `CCCCCCOC(=O)CCCCCCCC(=O)OCCCCCC`, the outcome is reported as “inactive”.
For `CC1=NN(c2cc(Cl)c(S(=O)(=O)O)cc2Cl)C(=O)C1N=Nc1ccc(S(=O)(=O)O)cc1` (stereo not drawn), the outcome was “inactive”.
For `O=C(O)Cc1c[nH]c2ccccc12`, the outcome was “inactive”.
For `CCCCCCCCCCC1CO1` (stereo not drawn), the AC50 was 164 µM (active).
In the case of `NCc1ccccc1`, the outcome is reported as “inactive”.
With `O=[N+]([O-])c1ccc2nc[nH]c2c1` the outcome was “inactive”.
With `CCCCn1cc[n+](C)c1` the outcome was “inactive”.
For `CC(C)CC(=O)O`, the outcome was “inactive”.
For `C[Si](C)(C)O[Si](C)(C)O[Si](C)(C)C`, the outcome was “inactive”.
With `Cc1cc(O)cc(C)c1Cl` the outcome was “inactive”.
For `CC(C)n1c(/C=C/[C@@H](O)C[C@@H](O)CC(=O)O)c(-c2ccc(F)cc2)c2ccccc21`, the outcome was “inactive”.
For `CC1=C(CC=O)C(C)(C)CCC1`, the outcome was “inactive”.
For `CC(O)(P(=O)(O)O)P(=O)(O)O`, the outcome was “inactive”.
With `Cc1cccnc1` the AC50 was 58 µM (active).
For `Cc1ccccc1S(N)(=O)=O`, the outcome was “inactive”.
In the case of `C=C(C)C(=O)OCC1CCCO1` (stereo not drawn), the outcome is reported as “inactive”.
With `OCCOCCOCCOCCOCCO` the outcome was “inactive”.
With `C1=CCC=C1` the outcome was “inactive”.
For `CC(C)CC(=O)CC(C)CC(C)C` (stereo not drawn), the outcome was “inactive”.
In the case of `CCCOCCC`, the outcome is reported as “inactive”.
In the case of `CN(C)CCC(c1ccc(Cl)cc1)c1ccccn1` (stereo not drawn), the outcome is reported as “inactive”.
With `CN(C)CCCN1c2ccccc2CCc2ccc(Cl)cc21` the outcome was “inactive”.
With `CC/C=C\CC1=C(C)CCC1=O` the outcome was “inactive”.
For `C[C@H]1C[C@H]2[C@@H]3CCC4=CC(=O)C=C[C@]4(C)[C@@]3(F)[C@@H](O)C[C@]2(C)[C@@]1(O)C(=O)CO`, the outcome was “inactive”.
In the case of `COC(OC)C(C)c1ccccc1` (stereo not drawn), the outcome is reported as “inactive”.
With `F[B-](F)(F)F` the outcome was “inactive”.
In the case of `COCCCN`, the outcome is reported as “inactive”.
With `CC1=CCCC(C)(C)C12CCC(C)O2` (stereo not drawn) the outcome was “inactive”.
In the case of `CC(=O)c1nccs1`, the outcome is reported as “inactive”.
For `COc1ccccc1OCC(O)CO` (stereo not drawn), the outcome was “inactive”.
With `OCCN(CCO)c1cccc(Cl)c1` the outcome was “inactive”.
For `O=C(O)c1nc(Cl)c(Cl)c(Cl)c1Cl`, the outcome was “inactive”.
For `CC=CC(=O)O`, the outcome was “inactive”.

System: not listed separately
Experiment: ATG_AP_2_CIS: Attagene CIS-FACTORIAL HepG2 Assay for human Activator Protein 2 (AP-2) (AID 2282932)
Conditions: HepG2 AP-2 cis-reporter, Attagene transcription factor profiling; actives raise or lower the signal
Procedure, shortened: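 Read-out: fluorescent reporter mRNA via RT-PCR and capillary electrophoresis, 24 h post-dose in transiently transfected HepG2. Endogenous factors drive cis-promoter reporters; gain or loss of signal fitted bidirectionally against DMSO.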
With `CC1(C)S[C@@H]2[C@H](NC(=O)[C@H](N)c3ccccc3)C(=O)N2[C@H]1C(=O)O` the outcome was “inactive”.
In the case of `CCC(C)(CCC(C)C)C(=O)O` (stereo not drawn), the outcome is reported as “inactive”.
For `Cc1cc(C)c(S(=O)(=O)O)cc1N=Nc1cc(S(=O)(=O)O)c2ccccc2c1O`, the outcome was “inactive”.
With `CCCc1c(OCCCCc2nn[nH]n2)ccc(C(C)=O)c1O` the outcome was “inactive”.
With `Clc1ccccn1` the outcome was “inactive”.
For `c1cc(N(CC2CO2)CC2CO2)ccc1Cc1ccc(N(CC2CO2)CC2CO2)cc1` (stereo not drawn), the AC50 was 26.3 µM (active).
With `CCCCCCOC(=O)CCCCCCCC(=O)OCCCCCC` the outcome was “inactive”.
For `CC1=NN(c2cc(Cl)c(S(=O)(=O)O)cc2Cl)C(=O)C1N=Nc1ccc(S(=O)(=O)O)cc1` (stereo not drawn), the outcome was “inactive”.
For `O=C(O)Cc1c[nH]c2ccccc12`, the outcome was “inactive”.
In the case of `CCCCCCCCCCC1CO1` (stereo not drawn), the outcome is reported as “inactive”.
In the case of `NCc1ccccc1`, the outcome is reported as “inactive”.
With `O=[N+]([O-])c1ccc2nc[nH]c2c1` the outcome was “inactive”.
For `CCCCn1cc[n+](C)c1`, the outcome was “inactive”.
With `CC(C)CC(=O)O` the outcome was “inactive”.
In the case of `C[Si](C)(C)O[Si](C)(C)O[Si](C)(C)C`, the outcome is reported as “inactive”.
In the case of `Cc1cc(O)cc(C)c1Cl`, the outcome is reported as “inactive”.
With `CC(C)n1c(/C=C/[C@@H](O)C[C@@H](O)CC(=O)O)c(-c2ccc(F)cc2)c2ccccc21` the outcome was “inactive”.
With `CC(O)(P(=O)(O)O)P(=O)(O)O` the outcome was “inactive”.
With `Cc1cccnc1` the outcome was “inactive”.
In the case of `Cc1ccccc1S(N)(=O)=O`, the outcome is reported as “inactive”.
For `C=C(C)C(=O)OCC1CCCO1` (stereo not drawn), the outcome was “inactive”.
In the case of `OCCOCCOCCOCCOCCO`, the outcome is reported as “inactive”.
In the case of `C1=CCC=C1`, the outcome is reported as “inactive”.
For `CC(C)CC(=O)CC(C)CC(C)C` (stereo not drawn), the outcome was “inactive”.
In the case of `CCCOCCC`, the outcome is reported as “inactive”.
With `CN(C)CCC(c1ccc(Cl)cc1)c1ccccn1` (stereo not drawn) the outcome was “inactive”.
In the case of `CC/C=C\CC1=C(C)CCC1=O`, the outcome is reported as “inactive”.
With `COC(OC)C(C)c1ccccc1` (stereo not drawn) the outcome was “inactive”.
In the case of `F[B-](F)(F)F`, the outcome is reported as “inactive”.
In the case of `COCCCN`, the outcome is reported as “inactive”.
In the case of `CC1=CCCC(C)(C)C12CCC(C)O2` (stereo not drawn), the outcome is reported as “inactive”.
For `CC(=O)c1nccs1`, the outcome was “inactive”.
For `COc1ccccc1OCC(O)CO` (stereo not drawn), the outcome was “inactive”.
In the case of `OCCN(CCO)c1cccc(Cl)c1`, the outcome is reported as “inactive”.
With `O=C(O)c1nc(Cl)c(Cl)c(Cl)c1Cl` the outcome was “inactive”.
In the case of `CC=CC(=O)O`, the outcome is reported as “inactive”.
